Experimental findings from PubChem BioAssay AID624137 (Broad Institute, 2012) are described below.

Among all 31,000 compounds or so, about 360 (1.2%) were called active. How the calls were made is not given here. Shown is part of a subset that was picked to be rich in actives.

Sequence of DNA-binding protein inhibitor ID-4 (Homo sapiens) (P47928 whole entry, looked up): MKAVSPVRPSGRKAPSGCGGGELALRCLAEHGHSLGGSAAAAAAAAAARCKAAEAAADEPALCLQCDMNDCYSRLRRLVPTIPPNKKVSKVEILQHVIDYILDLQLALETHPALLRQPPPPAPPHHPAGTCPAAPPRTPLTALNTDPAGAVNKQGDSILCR

The assay has as its target DNA-binding protein inhibitor ID-4 (Homo sapiens) (UniProt P47928). The assay is described as follows: PubChem AID 624137.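 Further: a binder raises fluorescence above local background on the spot.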 Particulars: small molecule microarray, Flag-ID4 binding, fluorescence F/B.
Consider `O=C(C[C@@H]1CC[C@H](NC(=O)C2CC2)[C@H](CO)O1)NCc1ccccc1Cl`, for which the compound was classed as inactive.

Take `COc1cccc(S(=O)(=O)N[C@H]2C=C[C@H](CC(=O)NC3Cc4ccccc4C3)O[C@H]2CO)c1`: the compound was called inactive.

For the compound `O=C(C[C@@H]1CC[C@H](NC(=O)Nc2cc(F)ccc2F)[C@H](CO)O1)NCc1ccncn1`, the outcome was inactive.

As to `Cc1c(NC(=O)/C(C#N)=C/c2ccccc2Cl)c(=O)n(-c2ccccc2)n1C`, the outcome was active.

For the compound `C[C@H](O)C#Cc1cnc2c(c1)C(=O)N([C@H](C)CO)C[C@@H](C)[C@H](CN(C)CC1CCCCC1)O2`, the compound was classed as inactive.

`O=C(Cc1ccccc1)N[C@H]1C=C[C@H](CC(=O)N2CCCCC2)O[C@@H]1CO`: the compound was called inactive.

Take `C[C@H](CO)N1C[C@H](C)[C@H](CN(C)C)Oc2cc(C#Cc3ccccc3F)ccc2S1(=O)=O`: the result was inactive.

Consider `CN(C)c1ccc2c(c1)[C@@H]1C[C@@H](CC(=O)NCc3ccccn3)O[C@H](CO)[C@@H]1O2`, for which the outcome was inactive.

In the case of `O=C(C[C@H]1CC[C@@H](NC(=O)Nc2cc(F)ccc2F)[C@@H](CO)O1)NCc1ccncn1`, the outcome was inactive.

As for `Cc1ccc(-c2cnc3c(c2)C(=O)N([C@H](C)CO)C[C@@H](C)[C@@H](CN(C)C(=O)CN(C)C)O3)cc1`, the compound was classed as inactive.

In the case of `Cc1ccccc1-c1ccc2c(c1)O[C@H](CN(C)C)[C@@H](C)CN([C@H](C)CO)S2(=O)=O`, the call was inactive.

Turning to `O=C(CSc1nc(O)cc(=O)n1-c1ccccc1F)Nc1ccc(Cl)cc1Cl`, the outcome was inactive.

As for `C[C@H](CO)N1C[C@H](C)[C@H](CN(C)CC2CCCC2)Oc2ncc(-c3ccc(F)cc3)cc2C1=O`, the compound was classed as inactive.

For `CC(C)CC#Cc1cnc2c(c1)C(=O)N([C@@H](C)CO)C[C@H](C)[C@@H](CN(C)C(=O)c1ccc(F)cc1)O2`, the outcome was inactive.

Consider `COCC(=O)N[C@H]1C=C[C@H](CC(=O)N2CCCCC2)O[C@H]1CO`, for which the call was inactive.

As to `O=C(C[C@H]1CC[C@H](NC(=O)C2CCC2)[C@@H](CO)O1)NCCCN1CCOCC1`, the compound was classed as inactive.

On to `C[C@@H]1CN([C@H](C)CO)C(=O)c2cc(C#CC3CCCC3)cnc2O[C@H]1CN(C)S(C)(=O)=O`, for which the result was inactive.

Take `O=C(C[C@H]1CC[C@@H](NC(=O)Cc2ccccn2)[C@H](CO)O1)NCCc1ccccc1`: the result was inactive.

As to `CO[C@@H]1CN(C)C(=O)c2ccc(NC(=O)C3CC3)cc2OC[C@@H](C)N(CC2CCOCC2)C[C@H]1C`, the outcome was inactive.

With `C[C@H](CO)N1C[C@H](C)[C@H](CN(C)C(=O)C2CC2)OCc2ccccc2-c2ccccc2C1=O`, the outcome was inactive.

`O=C(C[C@@H]1C[C@H]2c3cc(NC(=O)C4CCOCC4)ccc3O[C@H]2[C@H](CO)O1)NCc1ccc2c(c1)OCO2`: the outcome was inactive.

Take `COc1ccc(CN(C)C[C@H]2Oc3ccc(NC(=O)Cc4ccccc4)cc3CC(=O)N([C@@H](C)CO)C[C@@H]2C)cc1`: the outcome was inactive.

With `C[C@@H]1CN([C@H](C)CO)C(=O)c2cc(-c3ccncc3)cnc2O[C@H]1CN(C)C`, the call was inactive.

On to `CCC(=O)N[C@H]1CC[C@@H](CC(=O)NCc2cc(F)cc(F)c2)O[C@@H]1CO`, for which the compound was classed as inactive.

Turning to `CC(C)NC(=O)N(C)C[C@@H]1Oc2c(cccc2N(C)C)C(=O)N([C@H](C)CO)C[C@@H]1C`, the compound was classed as inactive.

Turning to `O=C(C[C@H]1CC[C@@H](NC(=O)c2ccncc2)[C@@H](CO)O1)NCC1CC1`, the result was inactive.

Take `CCCN(C)C[C@H]1Oc2ncc(C#CC3CCCCC3)cc2C(=O)N([C@H](C)CO)C[C@@H]1C`: the compound was classed as inactive.

On to `Cn1cnc(S(=O)(=O)N[C@H]2C=C[C@H](CC(=O)NCC3CCCCC3)O[C@@H]2CO)c1`, for which the result was inactive.

`COCC#Cc1cnc2c(c1)C(=O)N([C@H](C)CO)C[C@@H](C)[C@@H](CN(C)Cc1ccccc1F)O2`: the compound was classed as inactive.

With `O=C(C[C@H]1CC[C@H](NS(=O)(=O)c2ccccc2)[C@H](CO)O1)NCc1ccncn1`, the call was inactive.

`O=[N+]([O-])c1ccccc1CN1CCN(Cc2cccc(Oc3ccccc3)c2)CC1`: the compound was classed as inactive.

Regarding `C[C@H]1CN([C@@H](C)CO)S(=O)(=O)c2ccc(-c3ccccc3F)cc2O[C@H]1CN(C)C(=O)C1CC1`, the result was inactive.

Consider `COCC#Cc1ccc2c(c1)O[C@H](CN(C)CC1CC1)[C@H](C)CN([C@H](C)CO)S2(=O)=O`, for which the result was inactive.

For the compound `CC(=O)Nc1sccc1C(=O)NCc1ccco1`, the result was inactive.

`O=C(OCCN1CCCCC1)c1cccc(COc2ccc3ccccc3c2)c1`: the result was inactive.

For `C[C@@H]1CN([C@@H](C)CO)C(=O)Cc2cc(NC(=O)Cc3cn(C)c4ccccc34)ccc2O[C@H]1CN(C)Cc1ccc(C(=O)O)cc1`, the outcome was inactive.

`CN(C)C(=O)C[C@H]1CC[C@@H](NC(=O)Nc2cccc(F)c2)[C@H](CO)O1`: the result was inactive.

`C[C@H](CO)N1C[C@H](C)[C@H](CN(C)C)Oc2ncc(-c3ccncc3)cc2C1=O`: the compound was called inactive.

With `O=C(CN1C(=O)c2ccccc2S1(=O)=O)Nc1ccc(F)c(F)c1`, the call was inactive.

Consider `COc1cc(S(=O)(=O)NCCN2CCOCC2)ccc1Br`, for which the compound was called inactive.

As for `CCCN(C)C[C@H]1Oc2cc(-c3ccc(C)cc3)ccc2S(=O)(=O)N([C@H](C)CO)C[C@H]1C`, the call was inactive.

For `O=C(C[C@H]1C=C[C@@H](NC(=O)Nc2cc(F)ccc2F)[C@H](CO)O1)NCCCN1CCOCC1`, the compound was classed as inactive.

As to `CC(C)CC#Cc1cnc2c(c1)C(=O)N([C@@H](C)CO)C[C@H](C)[C@@H](CN(C)C(=O)c1cccc(F)c1)O2`, the call was inactive.

As to `C[C@H]1CN([C@@H](C)CO)C(=O)c2ccccc2-c2ccccc2CO[C@@H]1CN(C)C(=O)CCN(C)C`, the compound was called inactive.

`C[C@H](CO)N1C[C@H](C)[C@@H](CN(C)C)Oc2ncc(-c3cccc(F)c3)cc2C1=O`: the compound was called inactive.

As to `CCCN(C)C[C@@H]1Oc2cc(-c3ccc(C)cc3)ccc2S(=O)(=O)N([C@@H](C)CO)C[C@H]1C`, the result was inactive.

As for `CC(C)C#Cc1cnc2c(c1)C(=O)N([C@@H](C)CO)C[C@@H](C)[C@@H](CN(C)C(=O)c1cccc(F)c1)O2`, the result was inactive.

As for `C[C@H](CO)N1C[C@H](C)[C@@H](CN(C)Cc2cccnc2)Oc2ncc(/C=C/c3ccccc3)cc2C1=O`, the result was inactive.

Consider `CC(=O)N(C)C[C@@H]1Oc2cc(-c3ccncc3)ccc2S(=O)(=O)N([C@@H](C)CO)C[C@H]1C`, for which the compound was called inactive.
